Compounds with a hit are over-represented: about 4% of the library has one in this group of screens.
TROY signal inh: inhibitors of TROY-driven NF-kB signaling, primary screen, Q293 LMP1-TROYcd cells, NF-kB luciferase, uHTS | actives 0.98% (n = 360,000) | AID 1347056, 2019 | inhibition, % at 10 µM | Q293 LMP1-TROYcd NF-kB luciferase reporter, 4 h;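 active = compounds whose plate-normalised and pattern-corrected inhibition of the luciferase reporter signal at the single screening dose is 50% or more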
HIF-2a block: HIF-2a reporter inhibitors, primary screen, luminescence, 786-0 RCC cells | AID 624352, 2012 | actives 0.72% (n = 360,000) | inhibition, % at 18.8 µM | 786-0 RCC cells HIF-2a reporter, luciferase luminescence, overnight;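 active = inhibition of the luminescence signal of 40% or more relative to plate controls, in a single-dose primary screen at 18.75 µM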
Peg3 prom inh-1: Peg3 promoter-driven luciferase inhibitors, primary screen, cell-based, HeLa, luciferase luminescence; HeLa PEG-Prom luciferase reporter, overnight; inhibition, % at 20 µM; actives 1.7% (n = 360,000);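 active = inhibition of at least 50% at 20 µM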
CF NFkB inh: inhibitors of PAF-induced NF-kB signaling, primary screen, cell-based, GFP fluorescence, uHTS. KKLEB NF-kB-GFP reporter, GFP fluorescence overnight. inhibition, % at 5 µM. actives 0.86% (n = 360,000). AID 588850, 2011;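 active = at least 50% inhibition at 5 µM, scaled per plate between neutral and stimulator controls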;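 note: PAF is a Pseudomonas aeruginosa culture filtrate used as stimulus; plate controls were PAF-stimulated DMSO wells for no effect and unstimulated DMSO wells for full effect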
KKLEB cytotox: cytotoxicity in KKLEB CF airway cells, primary screen, cytotoxicity control for CF NF-kB inhibitor project, cell-based, uHTS, fluorescence assay plates; KKLEB CF airway cells viability, ATPlite luminescence, overnight; active compounds read low; cells stimulated with P. aeruginosa culture filtrate; activity change (cytotoxicity), % at 5 µM; actives 0.36% (n = 360,000); AID 602141, 2011;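 active = corrected activity change at or below -50% at 5 µM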
TWEAK Fn14 block: inhibitors of TWEAK-Fn14 signaling, primary screen, luciferase reporter cells, uHTS; TWEAK-stimulated Fn14 reporter cells, luciferase luminescence, 8 h; inhibition, % at 10 µM; actives 2% (n = 360,000); AID 1159606, 2016; in the data active = inhibition above about 50%
Peg3 prom inh-2: Peg3 promoter reporter inhibitors, retest, confirmation, cell-based, HeLa, luciferase reporter, single concentration | shares compounds with Peg3 prom inh-1 | HeLa PEG-Prom luciferase reporter, luminescence, overnight | inhibition, % at 20 µM | actives 84% (n = 1,300) | AID 602417, 2012;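 active = at 20 µM dose, 40% or more inhibition averaged across four replicates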
* marks the source's active call; other numbers are inactive results; / = no result given; ! = not confirmed by another sample.

SMILES	TROY signal inh	HIF-2a block	Peg3 prom inh-1	CF NFkB inh	KKLEB cytotox	TWEAK Fn14 block	Peg3 prom inh-2
N=c1n(CC(=O)c2ccc([N+](=O)[O-])cc2)c2ccccc2n1Cc1ccc(Cl)cc1	3.4	10.1	109.0*	6.6	-36.5	2.2	97.0*
CCN(Cc1ccccc1)S(=O)(=O)c1ccc(C(=O)N(CCCN(C)C)c2nc3cc4c(cc3s2)OCCO4)cc1	15.9	-42.2	53.3*	-9.5	-3.2	6.3	72.5*
N=c1n(CC(=O)c2ccc([N+](=O)[O-])cc2)c2ccccc2n1Cc1ccccc1	-5.3	12.4	66.0*	3.4	-31.2	2.2	42.4*
CC[C@H](C)[C@H]1O[C@]2(CC[C@@H]1C)C[C@@H]1C[C@@H](CC=C(C)[C@@H](O[C@H]3C[C@H](OC)[C@@H](O[C@H]4C[C@H](OC)[C@@H](O)[C@H](C)O4)[C@H](C)O3)[C@@H](C)C=CC=C3CO[C@@H]4[C@H](O)C(C)=C[C@@H](C(=O)O1)[C@]34O)O2	30.2	52.5*	84.4*	56.1*	-51.3*	100.5*	38.0
Cc1cccc2c(SCC(N)=O)nc(-c3ccccc3)nc12	-14.3	10.3	50.9*	-3.7	-0.3	-11.8	32.9
CC(=O)Nc1cccc(NC(=O)c2cc(-c3cccnc3)nc3ccc(Cl)cc23)c1	-0.1	4.3	56.9*	17.4	-17.7	24.4	47.3*
CC(=O)Nc1cccc(-c2csc(Nc3cc(C)ccn3)n2)c1	20.7	-215.2	-183.7	27.8	-9.7	49.0	/
O=C(Nc1cccc(Br)c1)c1ccc(CSc2ccccc2)cc1	-47.9	-103.2	-70.4	-8.6	-3.6	-1.3	/
COc1ccc(CN(C)C(=O)C(Cc2ccccc2)NC(=O)c2ccccc2)cc1F (configuration not stated)	12.8	17.6	54.1*	26.7	-28.3	27.9	84.4*
O=C(Nc1cccc(-c2nc3ccccc3s2)c1)c1ccc2c(c1)OCO2	-22.0	-108.7	-92.0	-30.7	17.2	15.8	/
NC(=O)c1ccc(NC(=O)CCc2nc3ccccc3s2)cc1	-5.9	-56.0	-15.0	-27.0	-5.4	-10.5	/
CCC(C)(C)c1ccc(Oc2ccc(N)cc2)cc1	88.7*	88.1*	72.0*	-27.7	3.6	100.8*	90.7*
COc1cc(C(=O)Nc2ccc3oc(-c4cccnc4)nc3c2)cc(OC)c1OC	30.9	7.6	52.3*	6.0	-10.6	24.4	43.2*
CCCOc1ccc2cc(-c3ccccn3)c(=O)oc2c1	63.6*	55.1*	74.4*	-13.5	-45.8	93.3*	68.0*
COc1cccc(NC(=O)CN(C)C(=O)c2cc(-c3ccc(F)cc3)nc3ccccc23)c1	20.0	-7.6	63.1*	1.0	-18.7	39.7	72.8*
O=c1[nH]c(=O)n([C@H]2C[C@H](O)[C@@H](CO)O2)cc1C(F)(F)F	7.1	8.0	21.9	-4.1	9.3	-22.1	/
CC(=O)C1=NN(c2ccccc2)C(c2ccc3c(c2)OCO3)N1c1ccc(N2CCOCC2)cc1 (configuration not stated)	-5.3	-12.1	-18.6	-4.0	7.4	1.2	/
COc1cc(NC(=O)c2nccn2C)cc(C(=O)Nc2cccc(C(F)(F)F)c2)c1	-29.6	-24.2	53.3*!	8.1	-6.6	-22.5	33.2
O=C(Nc1cccc(OC(F)(F)F)c1)C1Cc2c(-c3cccc(F)c3)ccnc2O1 (configuration not stated)	1.6	-2.0	42.8	-22.7	-9.3	-52.1	/
Fc1ccc(Nc2nc(-c3ccncc3)nc3ccccc23)cc1F	6.0	9.9	54.3*	-20.6	-8.7	-26.7	33.3
CCN1/C(=C/c2cc[n+](CCCS(=O)(=O)[O-])c3ccccc23)Sc2ccccc21	7.7	8.1	16.1	-2.0	-7.1	17.8	/
O=C(NC1CC1)C1=C[C@@H](C2CC2)C[C@@H](OCc2ccc(CO)cc2)O1	-12.0	2.4	10.2	-61.6	0.7	-1.7	/
COc1cc(C(=O)Nc2nc(OC)c(-c3ccccc3)c(OC)n2)cc(OC)c1OC	11.5	-11.8	50.4*	6.2	-14.2	-9.4	43.4*
CC(C)C[C@H]1COc2cc(N3CC[C@@H](O)C3)ccc2S(=O)(=O)N1	-16.6	-4.2	/	/	/	18.3	/
CC(Sc1nnc(N)s1)C(=O)Nc1ccc2c(c1)OCCO2 (configuration not stated)	-10.5	-26.9	-21.1	-20.4	22.0	1.3	/
SMILES	TROY signal inh	HIF-2a block	Peg3 prom inh-1	CF NFkB inh	KKLEB cytotox	TWEAK Fn14 block	Peg3 prom inh-2
CN1CCN(c2ccc([N+](=O)[O-])cc2C(=O)N2CCOCC2)CC1	3.1	0.1	8.3	-4.1	-8.7	3.2	/
[O-]C(=C(C(=S)Nc1cccc2ccccc12)[n+]1ccccc1)c1ccc2c(c1)OCCO2	79.2*	72.2*	53.8*	-20.9	15.2	102.9*	21.1
COC(=O)Nc1nc2c(s1)CCCC2	-42.9	-86.8	-98.2	10.2	5.3	-7.8	/
CC(=O)c1ccc(NC(=O)C2CCN(S(=O)(=O)c3cccs3)CC2)cc1	-40.6	-125.6	-121.6	-18.5	-9.2	-26.7	/
Cc1cc(C)c(S(=O)(=O)Nc2ccc3c(c2)CCC3)c(C)c1	19.2	17.2	51.1*	24.6	-0.6	37.1	40.7*
CCN(CCN(C)C)C(=O)C1CCN(S(=O)(=O)c2c(C)noc2/C=C/c2ccccc2F)CC1	0.3	-1.7	90.0*	12.8	-4.3	-57.9	51.2*
CCCSCCCNC(=O)Cn1nc(CC)n2c(cc3c(OC)cccc32)c1=O	2.8	20.8	54.0*	-0.9	-6.5	1.1	18.3
COc1ccccc1Nc1nc(-c2sc(NC(=O)c3ccco3)nc2C)cs1	8.0	6.6	70.5*	32.1	-2.7	23.2	58.0*
COc1cccc(-c2sc3ccc(OC)cc3c2-c2ccc(OCCN(C)C)cc2)c1	21.9	-4.7	100.0*	38.1	-20.5	-39.6	70.7*
COc1ccc(C(CCN2CCCC(C)C2)c2c(OC)cc(OC)c3c(C)cc(=O)oc23)cc1 (configuration not stated)	-13.8	-1.6	-24.1	-19.0	-24.0	3.3	/
COc1ccc(CCN(C)c2ccc(S(=O)(=O)N3CCCC3)cn2)cc1OC	-0.5	17.6	17.1	8.9	-3.4	-12.0	/
COc1cccc(CNC(=O)COC(=O)c2cccc(S(=O)(=O)N3CCCC3)c2)c1	-15.7	9.4	5.8	8.3	-1.1	3.1	/

Assay outcomes from PubChem BioAssay.
